Each structure is given as a SMILES string. Records with an inconclusive call do not appear. Calls of active or inactive are those of the source. Rule for the calls: active = hit-call score of the fitted dose curve at least 0.9, where 1 is the maximum; inconclusive = response in the unintended direction; inactive = score below 0.9.

In the test the test system is Brachyury (BRA) Protein Expression, Deisenroth Lab, TBXT (gene 6862). The test can be described thus: CCTE_Deisenroth_DEVTOX-GLR_Pluri_BRA: CCTE's DevTox GLR-Pluri Assay Evaluation of Brachyury (BRA) Protein Expression, Deisenroth Lab (AID 2284429). The procedure:
CCTE_Deisenroth_DEVTOX-GLR_Pluri assay is a cell-based, multiplex-readout assay that uses RUES2-GLR, a human pluripotent cell line, with measurements taken at 48 hours after chemical dosing in a 384-well microplateCCTE_Deisenroth_DEVTOX-GLR_Pluri_BRA is 1 of 4 assay components calculated from the CCTE_Deisenroth_DEVTOX-GLR_Pluri assay and it measures an the percentage of cells in an mesoderm state. Using a type of inducible fluorescent protein reporter, gain-of-signal activity can be used to understand changes in gene expression with fluorescent microscopy. The percentage of BRA+ cells are determined by calculating the number of BRA+ cells divided by the cell count. To generalize the intended target to other relatable targets, this assay component is annotated to the transcription factor intended target family, where the subfamily is T-box protein.Data from the assay component CCTE_Deisenroth_DEVTOX-GLR_Pluri_BRA was analyzed as 1 assay endpoint. The endpoint is the percent BRA+ cell population minus the 0.2% DMSO control in the CCTE_Deisenroth_DEVTOX-GLR_Pluri assay. Furthermore, this assay endpoint can be referred to as a secondary readout, because this assay has produced multiple assay endpoints where this one serves as a measure of mesoderm differentiation.
All assay protocols are aligned to the DevTox GLR-Endo assay workflow. Cells are seeded into 384-well microplates for 24 hours prior to initiating differentiation in defined media for a total duration of 48 hours. A total of two chemical exposures are administered in 24-hour intervals during the 48-hour differentiation period. At the assay termination point, cells are fixed and stained with a fluorescent dye demarcating the nucleus. High-content imaging is used to acquire brightfield and fluorescent channel images across 5 fields per well. Cell identification and mean biomarker fluorescence intensities are calculated with image analysis software to determine the total cell counts for viability assessment and the biomarker expression frequency for each lineage-dependent assay. A typical experimental design tests a 10-point concentration series (1 nM - 200 uM) for 28 compounds in single technical replicate. Assay plate controls include non-differentiated pluripotent cells (baseline control), lineage-specific differentiated cells (differentiation control), and DMSO solvent exposed differentiated cells (solvent control). Experiments typically comprise a minimum of four experimental replicates (n=4).
On to `Cc1nc(Nc2ncc(C(=O)Nc3c(C)cccc3Cl)s2)cc(N2CCN(CCO)CC2)n1`, for which the half-maximal activity concentration (AC50) was 0.0529 µM (active).

Regarding `CNC(=O)c1cc(Oc2ccc(NC(=O)Nc3ccc(Cl)c(C(F)(F)F)c3)cc2)ccn1`, the AC50 was 1.3 µM (active).

Consider `Nc1cccc2c1CN(C1CCC(=O)NC1=O)C2=O` (stereo not drawn), for which the outcome was inactive.

On to `CCCCCN=C(N)N/N=C/c1c[nH]c2ccc(OC)cc12`, for which the AC50 is 5.27 µM (active).

On to `Cc1ccc(NC(=O)c2ccc(CN3CCN(C)CC3)cc2)cc1Nc1nccc(-c2cccnc2)n1`, for which the AC50 is 23.2 µM (active).

As to `O=C1Cc2cc(CCN3CCN(c4nsc5ccccc45)CC3)c(Cl)cc2N1`, the AC50 is 4.26 µM (active).

Regarding `CN1CCN2c3ccccc3Cc3ccccc3C2C1` (stereo not drawn), the AC50 is 100 µM (active).

For `O=c1[nH]c(=O)n([C@H]2C[C@H](O)[C@@H](CO)O2)cc1Br`, the AC50 was 79.6 µM (active).

Consider `Cc1nc2sccn2c(=O)c1CCN1CCC(=C(c2ccc(F)cc2)c2ccc(F)cc2)CC1`, for which the concentration at half-maximal activity (AC50) is 24.1 µM (active).

For the compound `O=C(c1ccc(F)cc1)C1CCN(CCn2c(=O)[nH]c3ccccc3c2=O)CC1`, the AC50 is 127 µM (active).

Consider `CCN(CC)CCNC(=O)c1c(C)[nH]c(/C=C2\C(=O)Nc3ccc(F)cc32)c1C`, for which the AC50 is 0.264 µM (active).

As for `COc1cc2ncnc(Nc3ccc(F)c(Cl)c3)c2cc1OCCCN1CCOCC1`, the compound was called inactive.

As to `CC1=C(/C=C/C(C)=C/C=C/C(C)=C\C(=O)O)C(C)(C)CCC1`, the AC50 was 16.7 µM (active).

Values taken from PubChem BioAssay (EPA / NIEHS).
